In the supplement of paper PMC6555819:

Assays:
Assay in all cases: PBM binding z-score (relative to random genomic background probes); higher = stronger binding; sequences stand for … in GC…GCGATTGACAGCGTAGAATGAAGG
[1] = test system: FXR:RXRa (NR concentration 270 nM, RXRa partner concentration 90 nM)
Outline: (§1)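 The probes on custom Agilent 4×180K protein-binding microarrays were double-stranded, with 34-nt variable regions bearing direct-repeat seeds, single-nucleotide variants, half-site ablations and random human genomic background sequences. Incubation lasted 1 h with ligand-free nuclear receptor dimers in PBS pH 7.4, 2% milk, 0.02% Triton X-100, 1 mM DTT, 0.2 mg/mL BSA and 0.4 mg/ml salmon testes DNA. Antibodies against each partner (one per run) detected bound dimers, and fluorescence scans were regression-normalized. Binding z-scores take the random background probes as reference.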

[2] = test system: LXRa:RXRa (NR concentration 270 nM, RXRa partner concentration 90 nM)
Outline: as §1

[3] = test system: LXRa homodimer (NR concentration 270 nM)
Outline: as §1

[4] = test system: LXRb:RXRa (NR concentration 270 nM, RXRa partner concentration 90 nM)
Outline: as §1

[5] = test system: LXRb homodimer (NR concentration 270 nM)
Outline: as §1

[6] = test system: PPARa:RXRa (NR concentration 270 nM, RXRa partner concentration 90 nM)
Outline: as §1

[7] = test system: PPARg:RXRa (NR concentration 180 nM, RXRa partner concentration 90 nM)
Outline: as §1

[8] = test system: PPARg:RXRa 270nM:90nM, anti-RXR (NR concentration 270 nM, RXRa partner concentration 90 nM)
Outline: as §1

[9] = test system: PPARg:RXRa 30nM:10nM, anti-RXR (NR concentration 30 nM, RXRa partner concentration 10 nM)
Outline: as §1

[10] = test system: PPARg:RXRa 90nM:30nM, anti-RXR (NR concentration 90 nM, RXRa partner concentration 30 nM)
Outline: as §1

[11] = test system: PPARg:RXRa DBDmut IVT, anti-RXR (DBD mutation: RXRa K156A/R161A, NR concentration 270 nM, RXRa partner concentration 90 nM)
Outline: as §1

[12] = test system: PPARg:RXRa IVT, anti-PPARg (NR concentration 270 nM, RXRa partner concentration 90 nM)
Outline: as §1

[13] = test system: PPARg DBDmut:RXRa IVT, anti-PPARg (DBD mutation: PPARg1 K132A/R137A, NR concentration 270 nM, RXRa partner concentration 90 nM)
Outline: as §1

[14] = test system: PPARg DBDmut IVT, anti-PPARg (DBD mutation: PPARg1 K132A/R137A, NR concentration 270 nM)
Outline: as §1

[15] = test system: PPARg homodimer (NR concentration 180 nM)
Outline: as §1

[16] = test system: PXR:RXRa (NR concentration 270 nM, RXRa partner concentration 90 nM)
Outline: as §1

[17] = test system: PXR homodimer (NR concentration 270 nM)
Outline: as §1

[18] = test system: RARa:RXR (NR concentration 270 nM, RXRa partner concentration 90 nM)
Outline: as §1

[19] = test system: RARa homodimer (NR concentration 270 nM)
Outline: as §1

[20] = test system: RARb:RXRa (NR concentration 270 nM, RXRa partner concentration 90 nM)
Outline: as §1

Sequence	PBM binding z-score [1]	PBM binding z-score [2]	PBM binding z-score [3]	PBM binding z-score [4]	PBM binding z-score [5]	PBM binding z-score [6]	PBM binding z-score [7]	PBM binding z-score [8]	PBM binding z-score [9]	PBM binding z-score [10]	PBM binding z-score [11]	PBM binding z-score [12]	PBM binding z-score [13]	PBM binding z-score [14]	PBM binding z-score [15]	PBM binding z-score [16]	PBM binding z-score [17]	PBM binding z-score [18]	PBM binding z-score [19]	PBM binding z-score [20]
ACAGACAGGTGATGAAGGTAAATCAGGCTATCAT	-0.0911	-0.136	-0.0858	0.169	-0.557	0.252	0.707	0.0594	-0.0828	-0.0561	-0.0404	0.544	0.329	0.144	0.185	-0.214	-0.0702	0.248	0.26	0.21
TCTGGTAGGTCAACGATGGTCAGCTAATCTGCTA	4.45	3.6	0.986	2.55	0.479	4.35	4.4	4.54	3.78	4.32	5.2	5.77	1.81	0.722	2.39	2.25	0.21	2.78	0.843	4.16
CCTGCTAGGCCATGGTCAGCTAATCTACAGTATG	-0.543	-0.565	-0.936	-0.753	-0.769	-0.617	0.069	-0.552	-0.451	-0.579	1.36	0.103	-0.241	-1.56	-0.736	-0.665	-0.705	-0.631	-0.715	0.929
CCTACTGGGGCAGAAAGGTTACCATACCATCCGG	0.253	0.567	0.201	0.837	-0.839	2.14	2.05	2.74	0.989	2.22	3	4	0.246	-0.987	1.63	0.791	-0.188	1.85	0.396	1.87
CCTACTGGGCCACGAAAGGTCATTAATTCAGTGA	3.16	4.95	4.76	4.24	0.358	4.48	4.47	4.57	1.99	3.83	5.58	5.87	1.7	0.266	3.46	5.12	1.71	5.32	1.1	3.79
CCTATTAGTTCACCATAAGGGCAACCGAAGCTCG	1.35	2.07	0.985	1.29	0.844	1.67	0.515	0.652	-0.043	0.491	0.837	0.596	0.806	0.145	1.92	2.63	1.48	2.33	1.26	3.21
CATCCAAGGTCATAGGAGGTCAGTGAAGACAGAT	7.76	7.88	6.67	6.38	1.99	6.12	6.25	6.07	3.14	4.93	3.6	4.75	3.02	2.08	5.33	6.96	4.63	6.4	3.27	5.38
CGTCAAAGTTCAAGGTAACGCAACAGAAAGCAGC	6.65	5.28	2.35	3.52	1.08	4.51	4.65	5.25	2.32	4.14	0.947	2.53	0.438	0.38	3.41	4.06	3.14	3.59	1.14	5.15
AATACAGGGTCACTAGGCCAAAGTAGGTACGAAT	6.51	4.99	1.08	4	1.01	6.26	8.6	6.83	4.18	6.09	4.25	6.12	1.52	1.47	2.51	3.27	0.193	4.17	0.959	4.31
AGTCAAAGTTCATCTAGGTAGCGTAAGATATGCT	6.22	6.03	4.76	3.76	1.66	4.61	6.29	6.38	3.49	5.38	0.422	2.98	1.02	1.02	2.55	4.98	6.74	3.75	1.85	4.8
ATCGAAAGGTCGACTAGGTGAGTATACACCGTTT	4.12	3.17	0.302	2.94	0.797	4.24	2.56	3.24	1.06	2.34	0.845	2.25	0.674	1.34	0.62	2.73	0.165	3.24	0.35	3.72
CTCGAAAGGTCGGTTGAGGCGAGTATACGGATAA	1.49	1.17	-0.238	0.925	-0.22	2.11	0.256	0.752	-0.191	0.269	-0.316	0.197	0.246	-0.285	0.331	1.17	-0.214	2	-0.443	2.66
GCTAGCAGGCCATTTAGGTCACTCAATGACGGGC	0.265	-0.00867	-0.241	-0.158	-1.25	1.67	0.871	0.498	-0.134	0.454	1.71	2.41	-0.196	-1.01	-0.0591	0.564	0.12	0.658	-0.306	1.8
GGAACGAGGGCATTCGAGTTGATAGGATGGCGAT	1.38	1.66	-0.255	-0.172	-0.504	1.12	1.01	0.531	-0.182	-0.00549	2.57	2.23	-0.409	-0.611	0.00316	3.7	1.31	0.433	-0.456	1.75
